CCHF vOTU inh-1: CCHFV vOTU protease inhibitors, primary screen, biochemical, Pep-AMC substrate, fluorescence; Crimean-Congo hemorrhagic fever virus L polyprotein viral ovarian tumor (vOTU) protease …; hit rate 0.55% among 370,000; inhibition, % at 11.5 µM; AID 651958, 2012; further: 0% = vehicle wells with enzyme and 100% = no enzyme wells
3CLpro inhibitor: SARS-CoV 3CLpro protease inhibitors, primary screen, biochemical, quenched FRET; Replicase polyprotein 1ab (Severe acute respiratory syndrome coronavirus), P0C6X7; recombinant SARS-CoV 3CLpro, quenched FRET peptide cleavage; inhibition, % at 6 µM; hit rate 0.14% among 290,000; in the data active means inhibition above about 12%
GDH-TPI counter: GDH-TPI coupling enzyme inhibitors, primary screen, artefact control for M. tuberculosis FBA inhibitor project, biochemical, absorbance, full deck. AID 588335, 2011. hit rate 1.2% among 360,000. inhibition, % at 4.8 µM. GDH-TPI coupled enzyme counterscreen, NADH absorbance;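 further: 0% = DMSO wells and 100% = wells lacking the enzyme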
RecA intein inh: Mtb RecA intein splicing inhibitors, primary screen, biochemical, fluorescence, HTS; Protein RecA (Mycobacterium tuberculosis (strain ATCC 25618 / H37Rv)), P9WHJ3; cell-free RecA intein splicing; inhibition, % (no concentration beside the values); hit rate 0.75% among 290,000; in the data active means inhibition above about 30%;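 further: 0% = vehicle wells and 100% = reference inhibitor control wells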
DUSP3 inh: VHR1 phosphatase inhibitors, primary screen, biochemical, absorbance, uHTS | Dual specificity protein phosphatase 3 (Homo sapiens), P51452 | recombinant VHR phosphatase, pNPP absorbance | inhibition, % at 13.3 µM | hit rate 0.52% among 290,000; in the data active means inhibition above about 50%
Target sequence (P51452 whole entry, looked up): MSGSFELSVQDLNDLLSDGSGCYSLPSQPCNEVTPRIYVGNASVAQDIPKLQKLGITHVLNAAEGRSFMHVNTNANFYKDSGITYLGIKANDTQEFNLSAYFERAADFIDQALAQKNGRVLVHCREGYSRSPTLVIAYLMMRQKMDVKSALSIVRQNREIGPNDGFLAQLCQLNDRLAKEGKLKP
Mtb FBA inh: Mtb FBA enzyme inhibitors, primary screen, biochemical, fluorescence, strain H37Rv | Fructose-bisphosphate aldolase (Mycobacterium tuberculosis (strain ATCC 25618 / H37Rv)), … | purified M. tuberculosis FBA, fluorescence read-out | inhibition, % at 1 µM | hit rate 2.3% among 360,000; in the data active means inhibition above about 27%;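 further: 0% = vehicle and 100% = reference inhibitor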
Target sequence (P9WQA3 whole entry, looked up): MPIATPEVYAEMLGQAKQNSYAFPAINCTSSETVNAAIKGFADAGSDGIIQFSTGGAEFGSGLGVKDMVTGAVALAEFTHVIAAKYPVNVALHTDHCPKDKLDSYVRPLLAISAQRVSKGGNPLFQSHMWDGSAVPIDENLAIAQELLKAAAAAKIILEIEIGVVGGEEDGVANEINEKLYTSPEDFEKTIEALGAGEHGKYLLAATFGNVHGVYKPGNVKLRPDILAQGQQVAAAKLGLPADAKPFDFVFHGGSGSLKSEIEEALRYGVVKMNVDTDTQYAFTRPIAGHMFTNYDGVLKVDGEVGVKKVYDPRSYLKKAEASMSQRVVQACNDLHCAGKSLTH
CCHF vOTU inh-2: CCHFV vOTU protease inhibitors, confirmation, biochemical, Pep-AMC substrate, fluorescence. hit rate 17% among 1,900. inhibition, % at 11.5 µM. Recombinant CCHFV vOTU. shares compounds with CCHF vOTU inh-1
Starred values were filed as active, the others as inactive; . = no result shown; ! = a repeat was not active. Hits are enriched below; roughly 4.7% of the tested compounds scored in any of these assays. Unless noted, no stated cut-off is given here; in the data, active means inhibition above about 30%; inactive means the rest.

SMILES	CCHF vOTU inh-1	3CLpro inhibitor	GDH-TPI counter	RecA intein inh	DUSP3 inh	Mtb FBA inh	CCHF vOTU inh-2
COc1ccc(CCNC(=O)c2cc(S(=O)(=O)N3CCOCC3)ccc2F)cc1	-1.5	.	5.4	.	.	1.4	.
Cc1ccccc1Nc1n[nH]c(C)c1[N+](=O)[O-]	13.4	2.7	2.2	-1.1	15.2	-9.3	.
Cc1ccc(/C=C/C(=O)Nc2nccs2)o1	51.1*	-42.3	51.6*	7.6	-3.9	0.5	1.6
COc1cc(/C=C(\C#N)c2nc(-c3cc4ccccc4oc3=O)cs2)ccc1O	3.8	5.6	5.7	1.9	17.7	1.9	.
COc1cc(/C=N/NC(=O)c2cc[n+]([O-])cc2)ccc1O	30.4*	2.3	29.0	0.1	39.4	-1.8	-11.0
COC(=O)CN1CCN(C(=O)c2csc3ccccc23)CC1	-6.9	.	.	.	.	.	.
Nn1cnnc1N/N=C/c1ccc(F)cc1	91.7*	-1.2	8.6	-0.3	1.0	-5.2	-17.6
CCC(CC)c1nnc(NC(=O)COc2ccc3c(C)cc(=O)oc3c2)s1	-17.4	5.9	14.1	-5.2	31.5	2.1	.
O=S(=O)(Nc1cc(Sc2ncn[nH]2)c(O)c2ccccc12)c1ccccc1	104.6*	9.7	-3.1	.	22.3	-2.9	96.8*
CN1CC[C@@]2(C)c3cc(O)ccc3N(C)[C@@H]12	39.8*!	.	3.6	.	.	-4.6	27.7
O=C(O)CC(NC(=O)C1c2ccccc2Oc2ccccc21)c1ccc(OC2CCCC2)cc1 (configuration not stated)	32.9*	6.0	1.3	5.9	7.2	2.9	0.5
CCOC(=O)c1ccc(N2C(=O)c3n[nH]c(-c4ccco4)c3C2c2cccc([N+](=O)[O-])c2)cc1 (configuration not stated)	35.7*	4.3	4.7	25.0	-6.7	1.0	-0.6
O=[N+]([O-])c1cncc2[nH]cnc12	-5.8	.	.	.	.	.	.
CCN1/C(=C/c2ccc3cc(C)ccc3[n+]2CC)Sc2ccccc21	31.4*	-19.1	7.0	4.1	-3.8	-13.8	1.8
COc1ccc(Cl)cc1NC(=O)CN(C)C(=O)c1ccc(N2CCCCCC2)c([N+](=O)[O-])c1	5.4	.	3.6	2.9	.	0.8	.
Cc1ccc(N2CCN(S(=O)(=O)c3ccc4c(c3)oc(=O)n4C)CC2C)cc1 (configuration not stated)	-5.6	-0.8	5.6	-1.8	12.3	2.5	.
O=C(COn1nnc2ccc(S(=O)(=O)N3CCOCC3)cc21)Nc1c(F)c(F)c(F)c(F)c1F	-6.0	1.6	5.2	3.3	20.8	-3.6	.
CCOC(=O)c1c(C)oc2c1cc(NS(=O)(=O)c1ccc(C(=O)O)cc1)c1ccccc12	45.1*	8.4	11.9	21.1	3.5	0.0	3.5
CSc1nc(O)c(Nc2ccccc2)c(=O)[nH]1	-21.4	.	0.8	.	.	0.0	.
O=C(NCc1cccs1)c1csc(COCCO)n1	-2.1	.	-5.3	.	.	-0.2	.
O=C(N/N=C/c1cc2c(cc1[N+](=O)[O-])OCO2)c1ccc2c(c1)OCO2	17.4	-0.8	-4.4	-4.2	11.8	-0.2	.
CC(C)CCOP(=O)(c1ccc(N(C)C)cc1)C(O)c1ccc(Cl)cc1Cl (configuration not stated)	41.4*	3.5	15.8	21.9	13.3	-1.5	1.2
COc1ccc2nc(NC(=O)CCN3C(=S)NC(C)(C)CC3C)sc2c1 (configuration not stated)	36.2*	-0.2	-2.2	-1.1	-1.6	-0.8	-24.9
C=CCc1cccc(/C=N/c2ncccc2O)c1O	59.0*	2.1	8.3	0.0	-8.3	0.4	16.3
O=C(CNC(=O)Cc1ccccc1)NCC(=O)OCC(=O)c1cccc2ccccc12	31.0*	5.2	-2.2	-2.5	32.9	-0.7	-16.5
SMILES	CCHF vOTU inh-1	3CLpro inhibitor	GDH-TPI counter	RecA intein inh	DUSP3 inh	Mtb FBA inh	CCHF vOTU inh-2
CCCCCCCCN1C(=O)[C@@H](CC(=O)NCCCOC)C[C@@]2(C(=O)OC)C1=C[C@H](C(C)(C)C)O[C@@H]2C	36.3*	.	.	.	.	.	11.9
O=C1CCC(C(=O)N2CCN(c3cnccn3)CC2)CN1CCc1cccc(F)c1 (configuration not stated)	-5.5	-2.0	12.4	-0.4	-5.4	8.2	.
Cc1[nH]n(-c2ccccc2)c(=O)c1C=NCCc1ccccc1	-10.2	-6.5	5.8	5.0	19.7	-0.7	.
O=C(NC1CCCC1)c1ccc(CS(=O)Cc2ccccc2Cl)o1 (configuration not stated)	34.4*	0.6	3.4	0.1	-27.0	0.4	-19.1
O=C1C(Cl)=C(NCCc2ccccc2)C(=O)c2ccccc21	82.7*	.	6.2	.	.	-7.1	32.7*
CCCCOC(=O)c1ccccc1C(=O)OCCCC	-0.5	.	-3.2	.	.	-1.2	.
CC(C)CCNC(=O)c1c(N)n(Cc2ccc3c(c2)OCO3)c2nc3ccccc3nc12	54.2*	-1.5	1.4	-3.8	18.1	2.6	-14.3
CCOc1cc(S(=O)(=O)N2CCC(Cc3ccccc3)CC2)c(OCC)cc1-n1cnnn1	-4.7	-1.6	20.4	5.3	12.9	7.5	.
c1ccc2c(c1)CC1(CCCCC1)n1nnnc1-2	-8.0	-8.9	12.5	-0.2	3.3	0.2	.
CC(=O)Nc1ccc(C=NNc2ccc([N+](=O)[O-])cc2S(=O)(=O)Nc2ccccc2C(=O)O)cc1	23.7	.	10.0	.	.	-0.3	.
COc1ccc(NC(=O)COC(=O)c2ccccc2SCC(=O)N2CCCC2)cc1	-5.4	.	-2.9	0.5	.	0.2	.
C=CCn1c(COc2ccc(F)cc2)nnc1SCC(=O)c1c[nH]c2c(CC)cccc12	36.7*	2.4	6.7	-3.9	21.3	4.0	3.0

Assay outcomes: PubChem, several laboratories
